This is a sample that favours compounds with a hit; in the whole collection about 12% have one here.
Shiga toxin inh: Shiga toxin inhibition | Vero cells, Shiga toxin protein synthesis inhibition reporter | inhibition, % at 38.7 µM | actives 9.2% (n = 290,000) | AID 2315; in the data active = inhibition mostly above about 28%, no sharp cut-off; inactive = mostly below about 43%; also: 0% is about no effect
FMDV inh: antivirals against foot and mouth disease virus; FMDV antiviral cell-based qHTS; Potency, µM (titrated, usually from 57.9 µM), for the others: at the top dose activity change, negative = inhibition, actives largely listed as inhibitors; actives 1.2% (n = 410,000); AID 1159524; calls by dose curve; tested in HEK293T cells; also: read-out not given here; potency is read from the fitted curve at half-maximal effect; % is scaled to controls: 0 for no effect and ±100 for the full control effect; nearly all actives have a fitted effect of over 45% in size
Sm TGR inh: S. mansoni TGR enzyme inhibition. Q962Y6. purified TGR, DTNB reduction, TNB absorbance 405 nm. Potency, µM (titrated, usually from 114 µM), inactives show at the top dose activity change, negative = inhibition, usual class: inhibitors. actives 3% (n = 360,000); active = well fitted inhibition curve with a large enough effect; inconclusive = small, poorly fitted or top-dose-only effect; inactive = no such curve, though single readings can be large or run the other way; also: potency is read from the fitted curve at half-maximal effect; % is scaled to controls: 0 for no effect and ±100 for the full control effect; nearly all actives have a fitted effect of over 60% in size
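TGR 20 nM + NADPH 100 uM (dispensed conc.), cpd preinc 15 min RT; start with NADPH (500 uM addition) then DTNB (15 mM addition). Kinetic TNB absorbance, 405 nm filter. Four-parameter Hill fit across titration.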
Cycloheximide cs: affects cycloheximide protein synthesis inhibition readout, counter-screen. cell reporter, cycloheximide protein synthesis inhibition counterscreen. actives 12% (n = 300,000). max response, %; in the data active = max response mostly above about 13%, no sharp cut-off; inactive = mostly below about 14%; also: read at 38.3 µM for the half of the compounds with a filed dose; 0% is about no effect
* marks the source's active call; other numbers are inactive results; ? = inconclusive; · = not tested or not shown; + = active, no number; [ ] = remark or other dose.

SMILES	Shiga toxin inh	FMDV inh	Sm TGR inh	Cycloheximide cs
C=CCn1c(-c2cc3c(s2)CCC(CC)C3)n[nH]c1=S (stereo not given)	36	20%	0%	24*
Fc1ccccc1-c1nc(-c2ccc(Br)o2)no1	85*	-24%	2%	57*
CCc1ccc2nc(NC(=O)c3cc(C)on3)sc2c1	95*	5%	8%	54*
O=C(NNC(=S)Nc1ccccc1)c1cccs1	47*	52%	0%	38*
Cc1ccccc1NC(=O)N1CCc2cc(S(=O)(=O)N3CCC(C)CC3)ccc21	·	-6%	-2%	·
Cc1cc(NC(=O)c2nn(C)c(C)c2Br)no1	81*	72%	5%	45*
Cc1ccc(NC(=O)NC2=NN(c3ccccc3)C(=O)/C2=C2/CCCN2C)cc1	90*	19%	11%	27*
CCOC(=O)N1CCN(/C=C(\C#N)c2nc3ccccc3s2)CC1	82*	-5%	2%	15*
CCOC(=O)C1(Cc2ccc(OC)cc2)CCN(C(=O)c2cncs2)CC1	31	20%	5%	16*
Cc1sc2ncnc(N3CCC(C(=O)Nc4ccc(Cl)c(Cl)c4)CC3)c2c1C	·	?	-3%	·
COCCN(Cc1ccco1)C(=O)c1cc2c(Cl)nc3ccc(C)cc3c2s1	·	-10%	-4%	·
Cc1cnc(-n2ncc(C(=O)NCCc3ccccn3)c2C)nc1-c1ccc(F)cc1	·	-1%	·	·
CCCCSC(=O)Nc1ccccc1	85*	41%	?	31*
COc1ccccc1NC(=O)CSC1=Nc2ccccc2C2=NC(CCC(=O)NCc3ccco3)C(=O)N12 (stereo not given)	·	-13%	-15%	·
CCOc1ccc(-c2nnc(SCC(=O)NCc3ccc(C)cc3)nc2-c2ccc(OCC)cc2)cc1	·	-8%	13%	·
CCOc1cc(/C=C(\C#N)C(N)=O)cc(CSc2ccccc2)c1O	19	·	·	-1
Cc1ccc(N2CCN(S(=O)(=O)c3ccc(F)c(C(=O)Nc4ccc(Cl)cc4Cl)c3)CC2C)cc1 (stereo not given)	·	-4%	-2%	·
Fc1cccc(C2NN=C(c3ccccc3)S2)c1 (stereo not given)	112*	-50%	4%	73*
CNCC(=O)NCC(=O)N[C@@H](Cc1ccccc1)C(=O)N[C@@H](CC(C)C)C(=O)O	·	-8%[6.7 µM]	·	·
COC(=O)N/N=C/c1cn(Cc2ccccc2F)c2ccccc12	3	-28%	6%	11
COc1ccc(N/C=C(\C(C)=O)c2ccc(OC)c(OC)c2)cc1OC	-22	-5%	-8%	-1
COc1ccc(SCCN2CCN(CCc3ccccc3)CCC2=O)cc1	0	·	·	15
CC(=O)N1c2ccc(S(=O)(=O)N(C)CC(=O)N(Cc3ccccc3)C(C)C)cc2CC1C (stereo not given)	·	-8%	-1%	·
COc1cccc(N=Nc2ccc3cccnc3c2O)c1	62*	35%	-17%	30*
CC1(C)NC(=O)N(CCOCCOc2ccc3ccccc3c2Br)C1=O	44	24%	-20%	37*
SMILES	Shiga toxin inh	FMDV inh	Sm TGR inh	Cycloheximide cs
Cc1nn(Cc2ccccc2)c(C)c1NC(=O)CCCn1nc([N+](=O)[O-])c(Cl)c1C	-18	-8%	-2%	-6
COc1ccc(/C=C2/N=C(SC)NC2=O)cc1OC	13	27%	6%	16*
O=C(Nc1cccc(-c2nc3ccccc3c(=O)o2)c1)c1ccccc1	-5	70%	5%	12
Cc1cc(C(=O)N/N=C/c2ccccc2Br)no1	60*	94%	0%	36*
O=C(c1cc(-c2ccccc2)on1)N1CCCc2ccccc21	61*	33%	7%	50*
CCOc1ccc(N2C(=O)CC(N3CCOCC3)C2=O)cc1 (stereo not given)	25	·	-29%	6
Cc1ccc2c(c1)C(c1ccccc1)N(C(=O)c1ccc(OC(C)C)cc1)CC(=O)N2 (stereo not given)	·	8%	1%	·
NC(=O)c1ccc(NC(=S)NCc2ccco2)cc1	39	22%	-27%	11*
O=C(O)c1cc(NS(=O)(=O)c2ccc3ccccc3c2)ccc1O	-5	10%	-18%	-3
Nc1ccc(C(=O)c2cccs2)cc1[N+](=O)[O-]	71*	19%	0%	28*
COc1ccc(CCNC(=O)C(=O)NCC(c2ccc3c(c2)OCO3)N2CCOCC2)cc1 (stereo not given)	·	?	6%	·
O=C(/C=C/c1cccc([N+](=O)[O-])c1)OCC1CCCO1 (stereo not given)	26*	0%	-1%	11*
CCCN=C(C)C1=C(O)c2ccccc2C1=O	84*	17%	-9%	107*
COc1ccccc1CNC(=O)CN1C(=O)COc2ccc(S(=O)(=O)Nc3ccccc3)cc21	·	39%	-11%	·
CN1CCN(C(=O)C2=C[C@H](c3csc4ccccc34)C[C@H](OCc3ccc(CO)cc3)O2)CC1	-22	-15%	-27%	-2
O=C(CCc1nnc(C2(c3ccc(Cl)cc3)CCC2)o1)NC1CC1	-2	18%	1%	14*
Cn1ccc(C(=O)NC(=S)Nc2ccc([N+](=O)[O-])cc2O)n1	34	60%	-19%	28*
Cc1onc(-c2c(F)cccc2Cl)c1C(=O)OCC(=O)NCc1ccco1	-3	-15%	18µM*	1
C=C1C(=O)O[C@@H]2[C@H]3O[C@]3(C)CCC=C(C)CC[C@@H]12	·	-19%	·	·
Cc1cc(C)c(NC(=O)Cn2ncc3ccccc32)c(C)c1	9	-3%	10%	6
CCC(C)OC(=O)n1ccc(C(=O)Nc2nccs2)n1 (stereo not given)	68*	·	-3%	32*
CCOc1ccc(C(=O)Nc2ccc(-c3nc4ccccc4[nH]3)cc2)cc1[N+](=O)[O-]	-5	-7%	-1%	-3
Cn1nc(C(=O)Nc2ccc(F)c(Cl)c2)c2c1-c1ccccc1S(=O)(=O)C2	·	-7%	-1%	·
NC(=O)CSc1ccc(F)cc1	-8	-3%	3%	-5
CCN(CC)c1ccc(C(=O)NNC(=O)C2CCN(c3ncnc4sc(C)c(C)c34)CC2)cc1	·	11µM*	·	·
SMILES	Shiga toxin inh	FMDV inh	Sm TGR inh	Cycloheximide cs
COC(=O)c1ccc(CSc2ccc3nnc(-c4ccccn4)n3n2)o1	8	-25%	40µM*	-2
COc1cc(SC)ccc1C(=O)NCC1CCCCC1	75*	25%	-2%	28*
O=C(N/N=C/c1ccccc1O)c1cccc2ccccc12	21	34%	-13%	13*
CC(/C=C\c1cccnc1)=C/C(=O)O	-10	-6%	0%	-3
COc1ccc(-c2csc(NC(=O)C3CC(=O)N(Cc4ccccc4)C3)n2)cc1OC (stereo not given)	14	32µM*	-4%	1
CN(CCOc1ccc(C[C@H](Nc2ccccc2C(=O)c2ccccc2)C(=O)O)cc1)c1ccccn1	·	-3%	·	·
CC(=O)Nc1ccc2c(c1)C(=O)N(c1ccc(C)cc1)C2=O	+	54%	6%	51*
Cn1c(N)c(-c2nc3cccnc3n2C)sc1=S	24	31%	11%	6
Fc1ccccc1CNCc1ccc2c(c1)OCO2	22	0%	-2%	19*
CCOc1ccc(-c2cc(C(=O)N3CCC4(CC3)OCCO4)c3ccccc3n2)cc1	·	32%	·	·
COc1ccc(C(=O)Nc2cccc(NC(C)=O)c2)cc1OC	-14	1%	-30%	-2
COc1cccc(N2CCN(C(=O)c3cccn3-c3nnc(N4CCCC4)s3)CC2)c1	·	-3%	-6%	·
Cn1cccc1/C=C1\SC(=Nc2cccc(O)c2)NC1=O	100*	0%	?	40*
COc1ccc(NC(=O)CSc2cn(CCNC(=O)c3ccc(OC)cc3)c3ccccc23)cc1	·	-24%	-3%	·

Assay outcomes as filed in PubChem BioAssay.
